From ChEMBL document CHEMBL4513135, “CO-ADD screening of IQOG CSIS (Spain) compounds”
“And” between values parts separate entries of the source, which are not always exact repeats. Equal entries are not always repeated. Measured potencies and affinities stand elsewhere.

Columns and labels:
Klebsiella pneumoniae = conditions: Concentration 32 ug.mL-1, ASSAY_TEST Inhibition of Bacterial Growth, detection method Absorption (OD600), MEDIA CAMHB, plate type 384well, NBS, CORNING #3640, time 18 hr
Candida albicans = conditions: 32 ug/mL
Cryptococcus neoformans = conditions: Concentration 32 ug.mL-1, ASSAY_TEST Inhibition of Fungal Growth, detection method Resazurin, Absorption (OD600-OD570), plate type 384well, NBS, CORNING #3640

| SMILES | Inhibition (Klebsiella pneumoniae) | Inhibition (Candida albicans) | Inhibition (Cryptococcus neoformans) | Inhibition (Klebsiella pneumoniae; 32 ug/mL) | Inhibition (Cryptococcus neoformans; 32 ug/mL) |
| --- | --- | --- | --- | --- | --- |
| CCOC(=O)/C(C#N)=C\c1ccc(C)cc1 | 18.72% | 1.42% | -4.89% | – | – |
| CCCC(C)NNC(=O)c1cc2ccccc2[nH]1 (centres undefined) | -0.18% | 0.67% | -3.77% | – | – |
| CC1Cc2c(Cl)nc3nc4c(c(N)c3c2NC1=O)CCCC4 (centres undefined) | 8.15% | 2.83% | -81.78% | – | – |
| NC(=O)N/N=C/c1c[nH]c2ccccc12 | 23.24% | 0.31% | -3.05% | – | – |
| O=C(N/N=C/c1c[nH]c2ccccc12)c1cc2ccccc2[nH]1 | 11.64% | 0.51% | -6.47% | – | – |
| C#CCNC.O=C(O)C(=O)O | 9.05% | 4.18% | -8.52% | – | – |
| Cn1cc(C=O)c2ccccc21 | 2.25% | 1.53% | -4.31% | – | – |
| COc1ccc2nc(Cl)c(C=O)cc2c1 | – | 7.25% and 8.8% | – | -0.34% and -2.5% | -8.56% and -8.89% |
| Cc1[nH]nc2c1C(c1ccc(O)c(O)c1)C(C#N)=C(N)O2 (centres undefined) | 21.92% | 0.31% | 0.65% | – | – |
| N#Cc1c(N)nc(NCCCCC2CCN(Cc3ccccc3)CC2)c(C#N)c1-c1ccccc1 | 9.09% | 2.22% | 0.12% | – | – |
| CC1Cc2c(nc3c(c2N)CCCC3)NC1=O (centres undefined) | 17.01% | 1.73% | -61.31% | – | – |
| CCOC(=O)N/N=C/c1ccccc1 | 8.83% | 4.9% | -5.96% | – | – |
| COc1cc(C2c3ccc4ccccc4c3Oc3nc4c(c(N)c32)CCCC4)ccc1O.Cl (centres undefined) | -2.62% | -0.98% | -5.33% | – | – |
